Measured values: PubChem BioAssay
The source made the active and inactive calls.

Experiments:
[1] = system: PRMT1 (protein arginine N-methyltransferase 1); test: small molecules binding arginine methyltransferase PRMT1 – biochemical, small-molecule microarray, 635 nm fluorescence, primary screen (AID 1088); conditions: higher = more signal;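 also: binding of Prmt1 protein to compounds spotted on small-molecule microarray slides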
[2] = growth effects on S. cerevisiae YJM789 – YJM789 clinical isolate, OD600, 24 h, basal, primary screen (AID 1089); conditions: higher = more signal, called active from +8 up or from −8 down;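 also: growth of clinical yeast isolate S. cerevisiae YJM 789 seeded 1000 cells per well; test concentration not given here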
[3] = S. pombe growth modifiers, basal conditions – strain 972, OD600, 24 h, no modulator, primary screen (AID 1090);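 also: basal condition with compound alone and no growth modifier present; test concentration not given here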; conditions: S. pombe 972 growth, higher = more signal, called active from +8 up or from −8 down
[4] = budding yeast growth modifiers under rapamycin – strain BY4716, OD600, 96 h, primary screen (AID 1091); also: test concentration not given here; conditions: S. cerevisiae BY4716 + rapamycin, higher = more signal, called active from +8 up or from −8 down
[5] = target: Torsin-1A-interacting protein 2 (Homo sapiens) (UniProt Q8NFQ8); test: small molecules binding lysate-expressed LULL1 – cell lysate, human LULL1 lysate, 635/667 nm fluorescence, primary screen (AID 1092); conditions: small-molecule microarray, hLULL1 lysate binding, 635 nm fluorescence; higher = more signal;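 also: probe is lysate of COS7 cells overexpressing human LULL1; score merges per-feature 667 nm fluorescence with signal-to-noise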
Chain of Torsin-1A-interacting protein 2 (Homo sapiens) (Q8NFQ8 whole entry, looked up): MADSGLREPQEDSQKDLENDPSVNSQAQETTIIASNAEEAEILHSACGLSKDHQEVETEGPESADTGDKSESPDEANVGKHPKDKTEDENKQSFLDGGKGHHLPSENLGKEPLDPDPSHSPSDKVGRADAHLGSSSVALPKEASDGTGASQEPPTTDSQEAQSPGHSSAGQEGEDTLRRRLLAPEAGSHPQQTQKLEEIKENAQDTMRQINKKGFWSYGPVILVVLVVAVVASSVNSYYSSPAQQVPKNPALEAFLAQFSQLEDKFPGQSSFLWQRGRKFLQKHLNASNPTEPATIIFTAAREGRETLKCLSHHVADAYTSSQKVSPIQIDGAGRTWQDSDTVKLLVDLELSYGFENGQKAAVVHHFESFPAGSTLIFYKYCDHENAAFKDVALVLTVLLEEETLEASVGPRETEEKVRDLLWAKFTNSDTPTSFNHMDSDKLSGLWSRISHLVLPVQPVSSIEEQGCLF

[6] = optical density change of DRC41 E. coli – strain DRC41, OD650, 24 h, E. coli filamentation project, primary screen (AID 1093);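 also: MC1000 strain lacking acrAB efflux and sulA so SOS filamentation is blocked; test concentration not given here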; conditions: E. coli DRC41 growth, higher = more signal, called active from +8 up or from −8 down
[7] = probe aLefty2 binding to arrayed compounds – biochemical, biotinylated probe, 635/667 nm fluorescence, primary screen (AID 1094); conditions: small-molecule microarray, higher = more signal;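 also: score merges spot fluorescence near 667 nm with spot signal-to-noise ratio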
[8] = system: Noggin (protein binding on small-molecule microarray); test: small molecules binding Noggin protein – biochemical, 635/667 nm fluorescence, primary screen (AID 1095); conditions: 635 nm fluorescence, higher = more signal;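 also: score merges 667 nm feature fluorescence with signal to noise over triplicate slides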
[9] = target: Neurogenic locus notch homolog protein 3 (Homo sapiens) (UniProt Q9UM47); test: small molecules binding NOTCH3 protein – biochemical, 635/667 nm fluorescence, primary screen (AID 1096); conditions: small-molecule microarray, 635 nm fluorescence, higher = more signal
Chain of Neurogenic locus notch homolog protein 3 (Homo sapiens) (Q9UM47 whole entry, looked up): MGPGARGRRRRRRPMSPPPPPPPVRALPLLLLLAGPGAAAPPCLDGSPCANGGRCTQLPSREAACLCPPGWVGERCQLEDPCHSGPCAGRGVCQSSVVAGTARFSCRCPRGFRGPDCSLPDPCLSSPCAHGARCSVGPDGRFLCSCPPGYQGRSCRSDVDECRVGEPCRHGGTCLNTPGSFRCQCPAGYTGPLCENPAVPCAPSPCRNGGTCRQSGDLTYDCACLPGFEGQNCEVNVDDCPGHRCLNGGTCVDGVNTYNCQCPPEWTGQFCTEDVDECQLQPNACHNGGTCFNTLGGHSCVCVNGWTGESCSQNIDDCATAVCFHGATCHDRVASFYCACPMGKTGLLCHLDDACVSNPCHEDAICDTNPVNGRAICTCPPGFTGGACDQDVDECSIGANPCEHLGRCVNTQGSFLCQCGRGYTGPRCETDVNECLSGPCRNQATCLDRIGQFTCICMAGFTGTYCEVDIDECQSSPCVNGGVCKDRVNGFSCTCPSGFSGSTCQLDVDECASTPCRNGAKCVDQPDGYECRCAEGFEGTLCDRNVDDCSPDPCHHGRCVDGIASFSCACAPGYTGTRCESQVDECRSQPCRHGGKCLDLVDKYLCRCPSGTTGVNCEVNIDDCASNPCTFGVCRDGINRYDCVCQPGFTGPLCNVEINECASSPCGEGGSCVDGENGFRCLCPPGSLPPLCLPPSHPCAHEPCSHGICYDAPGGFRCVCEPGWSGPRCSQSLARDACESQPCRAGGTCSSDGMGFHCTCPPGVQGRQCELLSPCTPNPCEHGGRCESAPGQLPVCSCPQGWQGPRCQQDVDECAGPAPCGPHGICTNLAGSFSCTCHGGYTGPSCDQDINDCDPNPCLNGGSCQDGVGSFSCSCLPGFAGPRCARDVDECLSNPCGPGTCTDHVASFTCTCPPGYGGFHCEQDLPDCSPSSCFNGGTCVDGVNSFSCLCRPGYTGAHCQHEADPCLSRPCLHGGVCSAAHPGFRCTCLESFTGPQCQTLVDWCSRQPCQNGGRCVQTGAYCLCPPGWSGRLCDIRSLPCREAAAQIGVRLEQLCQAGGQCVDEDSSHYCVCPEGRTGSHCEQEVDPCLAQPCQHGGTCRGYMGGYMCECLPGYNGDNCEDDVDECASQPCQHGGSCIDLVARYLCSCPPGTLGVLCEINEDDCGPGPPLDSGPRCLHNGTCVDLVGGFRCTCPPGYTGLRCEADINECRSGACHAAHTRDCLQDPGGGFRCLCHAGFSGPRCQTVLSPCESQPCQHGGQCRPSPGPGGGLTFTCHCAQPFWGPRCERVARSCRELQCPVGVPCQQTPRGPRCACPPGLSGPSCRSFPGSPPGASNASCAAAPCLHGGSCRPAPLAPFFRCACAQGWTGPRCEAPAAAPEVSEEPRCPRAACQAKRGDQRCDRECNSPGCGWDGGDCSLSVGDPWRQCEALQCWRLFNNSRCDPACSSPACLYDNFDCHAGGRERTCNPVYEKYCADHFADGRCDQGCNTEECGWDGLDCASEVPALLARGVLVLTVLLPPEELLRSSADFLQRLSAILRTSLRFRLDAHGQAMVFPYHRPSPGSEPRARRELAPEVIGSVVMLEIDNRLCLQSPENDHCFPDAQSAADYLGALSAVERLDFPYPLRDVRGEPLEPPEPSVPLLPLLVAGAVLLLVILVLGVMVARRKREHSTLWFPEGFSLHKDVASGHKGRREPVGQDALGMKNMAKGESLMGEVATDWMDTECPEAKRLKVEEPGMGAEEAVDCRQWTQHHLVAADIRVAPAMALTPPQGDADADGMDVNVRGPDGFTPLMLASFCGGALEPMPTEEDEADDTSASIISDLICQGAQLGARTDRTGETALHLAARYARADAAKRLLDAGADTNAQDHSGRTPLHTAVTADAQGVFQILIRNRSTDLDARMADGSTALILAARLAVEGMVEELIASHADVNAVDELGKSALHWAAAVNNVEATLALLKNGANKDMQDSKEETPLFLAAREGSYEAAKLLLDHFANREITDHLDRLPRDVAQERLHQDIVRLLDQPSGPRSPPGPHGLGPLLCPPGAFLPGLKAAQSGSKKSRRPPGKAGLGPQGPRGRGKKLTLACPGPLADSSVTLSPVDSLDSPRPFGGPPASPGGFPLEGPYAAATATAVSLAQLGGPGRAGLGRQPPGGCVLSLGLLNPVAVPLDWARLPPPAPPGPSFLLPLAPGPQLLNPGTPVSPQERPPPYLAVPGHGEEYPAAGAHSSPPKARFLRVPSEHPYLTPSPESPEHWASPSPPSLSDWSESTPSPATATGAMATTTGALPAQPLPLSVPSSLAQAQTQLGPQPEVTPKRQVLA

[10] = probe aEGFR binding to arrayed compounds – biochemical, biotinylated probe, 635/667 nm fluorescence, primary screen (AID 1097); conditions: small-molecule microarray, higher = more signal;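 also: probe is a biotinylated anti-EGFR antibody binding compounds printed on slides; score combines fluorescence near 667 nm and signal to noise of each spot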

Row | Structure (SMILES) | composite z-score [1] | z-score [2] | z-score [3] | z-score [4] | composite z-score [5] | z-score [6] | composite z-score [7] | composite z-score [8] | composite z-score [9] | composite z-score [10]
1 | CCC(=O)[C@]12O[C@@]3([C@@H]4C(=O)OCC[C@@H]41)N(CC)C(C)=C(C(=O)OC)[C@@H](c1ccccc1)N3C2=O | -0.486 | -1.62 (inactive) | -1.89 (inactive) | -0.153 (inactive) | 0.155 | 0.421 (inactive) | -0.0928 | 0.152 | -0.37 | -0.0818
2 | COc1ccc(-c2cc3c(c(-c4ccccc4)n2)[Si](C(C)C)(C(C)C)O[C@H]3c2ccccc2)cn1 | 1.11 | -0.136 (inactive) | -0.572 (inactive) | -0.0946 (inactive) | 0.965 | -1.03 (inactive) | -0.132 | 0.47 | 0.596 | 0.0215
3 | N#Cc1ccc(NN2C(C(O)CCc3ccccc3)C=CC3C(=O)N(c4ccccc4)C(=O)C32)cc1 (stereo not given) | 0.212 | -1.53 (inactive) | 0.222 (inactive) | 1.13 (inactive) | 3.01 | -1.11 (inactive) | 0.25 | -0.172 | 1.13 | 0.35
4 | CO[C@H]1COC(=O)[C@@H](Cc2ccccc2)NC(=O)[C@@H](C)COC(=O)CC=C[C@@H]1C | 0.633 | -0.236 (inactive) | -0.669 (inactive) | -0.555 (inactive) | -1.09 | 0.395 (inactive) | -0.202 | 1.48 | 0.269 | -0.096
5 | COCCOC(=O)N1C(=O)[C@@]2(c3cc(C#CCCO)ccc31)[C@H](C(=O)N1CCCCCCC1)[C@H]1C(=O)O[C@H](c3ccccc3)[C@H](c3ccccc3)N1[C@@H]2c1ccc(O)cc1 | 1.56 | -3.75 (inactive) | -2.94 (inactive) | -1.62 (inactive) | 2.91 | 3.27 (inactive) | 1.08 | 1.11 | 1.05 | 0.0645
6 | COC(=O)[C@@]1(Cc2ccc(OC)cc2)[C@H]2c3cc(C(=O)N(C)C)n(Cc4ccc(C)c(F)c4F)c3C[C@H]2CN1C(=O)c1ccccc1 | 0.223 | 1.14 (inactive) | 0.491 (inactive) | 0.972 (inactive) | 2.84 | -0.716 (inactive) | 0.146 | -0.268 | 0.797 | -0.0972
7 | Cc1ccc(S(=O)(=O)N2[C@@H](c3ccccc3)C(C(=O)O)=CC[C@H]2c2ccccc2)cc1 | -0.116 | -0.12 (inactive) | -0.422 (inactive) | 0.0034 (inactive) | 3.4 | -1.76 (inactive) | -0.0096 | -0.208 | 0.622 | 0.0731
8 | C=C(CCCC)/C(=C/C[C@@H](OC(=O)c1ccncc1)c1cccc(OCCO)c1)c1cc(C(=O)OC)ccc1OC | 1.36 | 0.526 (inactive) | -1.17 (inactive) | 0.289 (inactive) | 0.48 | 1.27 (inactive) | -0.0102 | 1.37 | 1.04 | 0.0376
9 | Cc1ccc(S[C@]2(C(=O)NCCCN(C)C)CC(=O)N(C3CCCCC3)[C@@H]2c2ccc(CO)cc2I)cc1 | -0.167 | 0.782 (inactive) | -8.01 (active) | -0.417 (inactive) | 1.81 | -0.455 (inactive) | 0.213 | -0.553 | -0.742 | -0.257
10 | O=C1O[C@H](c2ccccc2)[C@H](c2ccccc2)N2[C@H]1[C@@H](C(=O)NC[C@H](O)c1ccccc1)[C@]1(C(=O)Nc3ccc(C#CC4=CCCCC4)cc31)[C@H]2c1ccc(OCCO)cc1 | 1.55 | 2.99 (inactive) | 1.64 (inactive) | 4.01 (inactive) | 1.85 | -0.422 (inactive) | -0.104 | 0.691 | 1.11 | -0.0494
11 | C=CCN(C(=O)C1N(c2ccc(CCO)cc2)C(=O)C2C(C(=O)O)C3C=CC21O3)C(C)(C)C (stereo not given) | -1.91 | -0.696 (inactive) | -1.89 (inactive) | -0.569 (inactive) | 1.94 | 2.89 (inactive) | -0.014 | -3.2 | -1.92 | -0.356
12 | CCCNC(=O)[C@@H]1c2ccccc2C(=O)N(C2CCCCC2)[C@H]1c1ccc(CO)cc1 | 1.53 | -0.104 (inactive) | 1.15 (inactive) | 1.29 (inactive) | 3.01 | -0.358 (inactive) | 0.0511 | 0.771 | 1.1 | 0.0634
13 | COC(=O)C1=C(C)N(Cc2ccccc2)c2c(C(=O)OC)c(C(=O)OC)c(C(=O)OC)c(=O)n2[C@@H]1c1ccccc1 | 0.269 | -0.677 (inactive) | -1.75 (inactive) | -0.389 (inactive) | 0.309 | 0.535 (inactive) | -0.195 | 0.433 | 0.699 | -0.065
14 | COCCOC(=O)N1C(=O)[C@@]2(c3cc(C#CCNC(N)=O)ccc31)[C@H](c1ccccc1OCCO)N1[C@H](c3ccccc3)[C@H](c3ccccc3)OC(=O)[C@H]1[C@@H]2C(=O)NC[C@H](O)c1ccccc1 | 1.53 | 2.75 (inactive) | 2.09 (inactive) | 6.12 (inactive) | 3.01 | 0.589 (inactive) | -0.0977 | 1.12 | 1.1 | -0.065
15 | COCCCNC(=O)[C@@]1(Sc2ccc(C)cc2)CC(=O)N(Cc2cc(C(F)(F)F)cc(C(F)(F)F)c2)[C@@H]1c1ccc(CO)cc1I | -0.217 | -1.27 (inactive) | -3.56 (inactive) | 0.0085 (inactive) | 1.46 | 0.486 (inactive) | -0.105 | -1.76 | -0.973 | -0.288
16 | CC(=O)NCCCC[C@@H]1NC(=O)[C@H]2C[C@@H](C(=O)NCCCCCCN(C)C)[C@@H](c3cccc(OCCO)c3)N2C1=O | 1.53 | -1.05 (inactive) | -0.36 (inactive) | -0.391 (inactive) | 3.07 | 0.0161 (inactive) | 0.536 | 1.87 | 1.02 | 0.539
17 | O=C/C=C/c1ccc(/C=C/c2ccccc2)cc1 | -0.742 | -2.92 (inactive) | -19.7 (active) | -1.59 (inactive) | -0.917 | 1.51 (inactive) | 0.0262 | -0.43 | -1.2 | -0.225
18 | COc1ccc(-c2ccccc2[C@@H]2N[C@H](C(=O)O)CC[C@H]2C)cc1 | -0.408 | -0.306 (inactive) | -0.572 (inactive) | 0.492 (inactive) | 0.47 | 0.189 (inactive) | -0.05 | 0.412 | 0.412 | 0.0068
19 | COc1ccc(NN2C(C(O)c3cc(OC)c(OC)c(OC)c3)C=CC3C(=O)N(C4CCCCC4)C(=O)C32)cc1 (stereo not given) | 0.544 | 0.199 (inactive) | 0.966 (inactive) | 0.169 (inactive) | 2.87 | -0.319 (inactive) | 0.358 | 0.116 | 1.08 | 0.142
20 | CN1CCC(CCCO)=CC1C1CC1 (stereo not given) | 0.608 | -0.477 (inactive) | -0.851 (inactive) | -0.761 (inactive) | -0.463 | 1.08 (inactive) | -0.308 | 0.724 | 0.0618 | -0.104
21 | C=CC(=O)O[C@@H](Cc1ccccc1)[C@H]1C2C=CCCC=C2CN1Cc1cccc(Cl)c1 (stereo not given in full) | -2.25 | -0.476 (inactive) | -2.23 (inactive) | -1.47 (inactive) | -0.469 | 2.01 (inactive) | -0.192 | -0.551 | -1.53 | -0.189
22 | COCCOC(=O)N1C(=O)[C@@]2(c3cc(C#CCNC(N)=O)ccc31)[C@H](c1ccc(OCCO)cc1)N1[C@H](c3ccccc3)[C@H](c3ccccc3)OC(=O)[C@H]1[C@@H]2C(=O)N1CCCCCCC1 | 0.844 | 1.64 (inactive) | 0.501 (inactive) | 3.94 (inactive) | 0.789 | 2.27 (inactive) | 1.09 | 0.406 | 0.555 | 0.0199
23 | O=C1C2C=CC(C(O)Cc3ccccc3)N(Nc3ccc([N+](=O)[O-])cc3)C2C(=O)N1c1ccccc1 (stereo not given) | 0.623 | -0.442 (inactive) | 0.38 (inactive) | 1.18 (inactive) | 2.92 | -0.209 (inactive) | 0.232 | 0.278 | 0.864 | 0.268
24 | COc1cc2c(cc1OC)CN(C(=O)[C@@H]1[C@H]3C(=O)O[C@H](c4ccccc4)[C@H](c4ccccc4)N3[C@H](c3ccccc3OCCO)[C@@]13C(=O)Nc1ccccc13)CC2 | 1.55 | 2.39 (inactive) | 1.19 (inactive) | 5.58 (inactive) | 1.76 | 1.92 (inactive) | -0.301 | 0.208 | 1.05 | -0.198
25 | C=CCOC(=O)[C@@H]1[C@H]2C(=O)O[C@H](c3ccccc3)[C@H](c3ccccc3)N2[C@H](c2ccc(OCCOC(=O)[C@H]3C[C@H]4C(=O)N[C@@H](CCCCNC(C)=O)C(=O)N4[C@H]3c3ccc(O)cc3)cc2)[C@@]12C(=O)Nc1ccc(I)cc12 | 1.55 | 1.38 (inactive) | 0.802 (inactive) | 4.48 (inactive) | 1.39 | -0.428 (inactive) | -0.0974 | 1.66 | 1.07 | 0.0333
26 | CO[C@H]1COC(=O)[C@H](Cc2ccccc2)NC(=O)CC=C[C@@H](C)[C@H](OC)COC(=O)CC=C[C@@H]1C | -0.141 | -0.39 (inactive) | -1.44 (inactive) | -0.617 (inactive) | 0.239 | 0.296 (inactive) | -0.152 | 0.344 | 0.717 | 0.0875
27 | CCCC/C=C/[C@H]([C@@H](O)Cc1ccccc1)N(CC#Cc1ccccc1)Cc1ccccc1Br | -0.439 | 0.933 (inactive) | -0.972 (inactive) | 0.0956 (inactive) | -0.0817 | 2.92 (inactive) | 0.0735 | -2.07 | -1.4 | -0.428
28 | CCCC=C(CCC)[C@@H](NS(=O)(=O)c1ccc(C(F)(F)F)cc1)c1ccc(-c2ccccc2)cc1 | 1.09 | 0.251 (inactive) | -3.21 (inactive) | -0.1 (inactive) | 3 | -0.39 (inactive) | 0.0491 | 0.77 | 0.762 | -0.013
29 | COC(=O)Cn1c(C(=O)N2CCCC2)cc2c1C[C@H]1CN(C(=O)c3ccccc3)[C@@](Cc3ccc(OC)cc3)(C(=O)OC)[C@@H]21 | -0.709 | 0.742 (inactive) | 1.39 (inactive) | 2.75 (inactive) | 3.24 | -0.485 (inactive) | 0.531 | -1.02 | 1.13 | 0.434
